HIV RNase H inh-1 = blocks HIV-1 RNase H cleavage of RNA/DNA duplex. 1.9% of 65,000 active. RT-RNase H RNA/DNA duplex cleavage, fluorescence. inhibition, % at 10 µM. P04585; in the data active = inhibition above about 50%
HIV RNase H inh-2 = confirmation of HIV-1 reverse transcriptase RNase H inhibitors | 39% of 1,000 active | AID 651 | shares compounds with HIV RNase H inh-1 | inhibition, % at 10 µM | Recombinant RT RNase H, fluorescent RNA/DNA duplex cleavage; in the data active = inhibition above about 48%; inconclusive = no clear call, values can overlap the other calls
* hit, by the source's call; ? = inconclusive. This is one part of a sample in which hits are shown more often than they occur.

SMILES	HIV RNase H inh-1	others
C/C=C/Cn1c(SCc2ccc(Cl)cc2)nc2c1c(=O)[nH]c(=O)n2C	45
O=C(CN(C(=O)c1ccc2c(c1)OCCO2)c1ccccc1)NCC1CCCO1 (centres undefined)	22
CCOC(=O)c1ccc2nc3c(cc2c1)CCS3	-10
NC(=O)c1c(N)sc2c1CCCC2	35
O=C(NCCc1ccccc1)c1c(O)c2cccc3c2n(c1=O)CC3	74*	HIV RNase H inh-2=84*
c1ccc2c(c1)nc1n2C2(N3CCOCC3)CCCC2C1N1CCOCC1 (centres undefined)	-17
COc1ccc(-c2cc(C(F)(F)F)n3nc(C(=O)NCc4ccco4)cc3n2)cc1	-5
Cc1cc(C(=O)OCC(=O)Nc2ccc(F)cc2)c(C)o1	-11
COc1ccc(N2CSC3=C(C#N)C(c4cccc(OC)c4OC)CC(=O)N3C2)cc1 (centres undefined)	75*	HIV RNase H inh-2=34
Cc1ccccc1Cn1ccc(NC(=O)c2cc3nc(-c4ccco4)cc(C(F)(F)F)n3n2)n1	19
CC1(C)CC(=O)C2=C(C1)OC(N)=C(C#N)C2Cc1ccccc1 (centres undefined)	-4
CCN(CC)S(=O)(=O)c1ccc(C(=O)OCn2nnc3ccccc3c2=O)cc1	-4
O=C(Nc1nnc(-c2ccc3c(c2)OCCO3)o1)c1ccc(Cc2ccccc2)cc1	59*	HIV RNase H inh-2=10
COc1cccc(NC(=O)N(Cc2cc3cc(C)cc(C)c3[nH]c2=O)CC2COCCO2)c1 (centres undefined)	7
CCc1nnc(NC(=O)CSc2nnc(CNc3ccc(Cl)cc3)o2)s1	-1
Cc1cc(NC(=O)CSc2nnc(-c3ccncc3)n2N)ccc1Br	52*	HIV RNase H inh-2=5
CC(=O)NCCc1ccc(S(=O)(=O)Nc2cccnc2)cc1	-4
O=C1CC(c2nc3ccccc3[nH]2)CN1c1ccccc1F (centres undefined)	63*	HIV RNase H inh-2=21
c1ccc2c(c1)Cc1cc(CN3CCOCC3)ccc1-2	-8
COc1ccc(CCNC(=O)c2ccc3nc(-c4ccco4)c(-c4ccco4)nc3c2)cc1OC	93*	HIV RNase H inh-2=0
O=C(CC1Sc2ncnn2C1=O)Nc1ccc(Br)cc1 (centres undefined)	31
CCOC(=O)N1CCc2c(sc3c2C(=O)NC(c2ccccc2)N3)C1 (centres undefined)	2
CCOc1ccc(C2C(C#N)=C(N)Oc3cc(C)n(CCN(C)C)c(=O)c32)cc1OCC (centres undefined)	12
COc1ccc(OC)c(NC(=O)Cn2cc(C#N)c3cc(Br)ccc32)c1	-8
Cc1cc(C(=O)NCCCn2ccnc2)sc1-c1ccccc1	12
SMILES	HIV RNase H inh-1	others
Cc1ccc(/C=c2\sc3nc(-c4cccs4)nn3c2=O)o1	45
CC(NC(=O)c1ccco1)c1ccc2c(c1)OCCO2 (centres undefined)	-11
Cc1cc2c(cc(C(=O)NCc3cccnc3)n2Cc2ccc(Cl)cc2)o1	0
COc1ccccc1-c1nnc2n1N=C(c1ccc(O)c(O)c1)CS2	94*	HIV RNase H inh-2=58*
Cc1cc(NC(=O)CC(CN(C)S(=O)(=O)c2ccccc2)c2ccccc2)no1 (centres undefined)	5
CC(C)c1cc(C(=O)N2CCN(C(c3ccccc3)c3ccccc3)CC2)no1	74*	HIV RNase H inh-2=50
Cc1ccc(NC(=O)c2cc(NC(=O)c3ccco3)ccc2N2CCOCC2)cc1	10
Cc1csc(N(C)C(=O)CSc2nnc(COc3cccc4ccccc34)o2)n1	-4
CSCC[C@H](NC(=O)OC(C)(C)C)c1nnc(SCC=C(C)C)o1	-1
CCOc1ccc2sc(NS(=O)(=O)c3ccc(OC)c(OC)c3)nc2c1	-17
CC1CC(C)CN(c2nc3c(c(=O)n(C)c(=O)n3C)n2CCSc2nc3ccccc3o2)C1 (centres undefined)	-3
Cc1ccccc1OCc1nnc2c3cnn(C)c3ncn12	12
COc1ccc(N2CCn3c2nc2c3c(=O)n(CCCc3ccccc3)c(=O)n2C)c(OC)c1	-10
COc1ccc(N2CC(C(=O)Nc3ccc4c(c3)OCO4)CC2=O)cc1 (centres undefined)	-7
Cn1c(COc2ccccc2)nnc1SCCC(=O)Nc1ccccc1	0
COc1ccc(C2C(C#N)=C(N)OC3=C2C(=O)CC(C)(C)C3)c(OC)c1OC (centres undefined)	-9
N#CC1=C(N)SC(N)=C(C#N)C1c1cccc(Oc2ccccc2)c1	70*	HIV RNase H inh-2=39
O=C(OCc1nc2ccccc2s1)c1cccs1	-15
CC(=O)C1=C(C)NC(SCC(=O)c2ccc(Cl)cc2)=C(C#N)C1c1ccco1 (centres undefined)	-45
COc1ccc(C(=O)Nc2ccc(N3CCOCC3)cc2)cc1OC	2
Cc1ccc(SCCCCN2C(=O)NC(C)(C)C2=O)cc1	-3
Nc1cc(C(=O)OCC(=O)NCc2ccco2)ccc1Cl	8
Cc1cc2ncn(C(=O)c3c(-c4ccccc4Cl)noc3C)c2cc1C	-17
Cc1noc(C)c1COc1ccc(C(=O)NCc2ccccn2)cc1	-6
CSc1nc2[nH]c3c(c2c2nncn12)CC(C)(C)OC3	9
SMILES	HIV RNase H inh-1	others
COc1cc(/C=N/n2c(C)nnc2C)cc(OC)c1OC	-13
CCN1CCCC1CNC(=O)C1CCN(Cc2nc(-c3cccc(Br)c3)oc2C)CC1 (centres undefined)	-5
Cc1sc(CO)c(Sc2ccccc2)c1C(=O)O	38
CC(=O)Nc1cccc(NC(=O)CSc2nnc(Cc3cccn3C)n2CCc2ccccc2)c1	-18
COc1ccc(CCC(=O)NC2=NCCS2)cc1OC	-8
O=C(NCc1ccc2c(c1)OCO2)C1CCCN(S(=O)(=O)c2cccnc2)C1 (centres undefined)	-2
CCOC(=O)C1CCN(C(=O)Nc2ccc(Cl)cc2Cl)CC1	-4
Cc1cc(NS(=O)(=O)c2ccc(NC(=O)CCCC(=O)O)cc2)nc(C)n1	4
CCc1sc(C(=O)NC2CCN(C)CC2)cc1Br	0
CN1CCc2c(sc3c2C(=O)NC(c2cccc(OC(=O)c4cccs4)c2)N3)C1 (centres undefined)	-33
O=C(c1cc(-c2ccco2)on1)N1CCN(C(c2ccccc2)c2ccccc2)CC1	-9
CCOC(=O)N1CCN(C(=O)CC(C(=O)N2CCc3ccccc32)n2ccnc2)CC1 (centres undefined)	-4
COc1ccc(-c2cc(C(=O)N3CCN(C(c4ccccc4)c4ccccc4)CC3)no2)cc1	-4
CCN(CC)S(=O)(=O)c1cc(Br)c(C)cc1OC	-72
COC(=O)c1sc(NC(=O)CSc2nnnn2-c2ccc(C)cc2C)nc1C	64*	HIV RNase H inh-2=9
CCOC(=O)c1sc(=S)n(CC)c1N	-10
COc1ccccc1OCC(=O)NC1CCCCCC1	-4
O=C(c1ccco1)N1CCN(C(=O)c2cc(-c3ccncc3)nc3ccc(Br)cc23)CC1	7
O=C1C(Cl)=C(N2CCN(Cc3ccccc3)CC2)C(=O)N1c1ccccc1	85*	HIV RNase H inh-2=-3
COc1cc(NS(=O)(=O)c2ccc(NC(=O)CSC3=NCCS3)cc2)nc(OC)n1	54*	HIV RNase H inh-2=45
CC1(C)Cc2c(c(N3CCOCC3)nc3sc(C(=O)N4CCCCC4)c(N)c23)CO1	72*	HIV RNase H inh-2=41
CCOc1ccc(N2CC(C(=O)Nc3cccc(C)c3C)CC2=O)cc1 (centres undefined)	-3
CCCCCC(=O)N(O)C1CC(=O)N(c2ccccc2)C1=O (centres undefined)	16
O=C(Cc1ccc(S(=O)(=O)N2CCCC2)s1)Nc1nc2c(s1)CCCC2	76*	HIV RNase H inh-2=-3
C=CCNC(=O)CCCOc1cc(C)ccc1C	-4
Cc1nc2ccccn2c1/C(O)=C1\C(=O)C(=O)N(CCCN(C)C)C1c1ccc(F)cc1 (centres undefined)	0
